Results: PubChem BioAssay AID1159580 (chemical genetic matrix, 2015)
Out of some 5,500 compounds screened, about 2,000 (36%) were called active. Another 18% or so got no clear call; they are omitted. No stated cut-off is given here; in the data, active means normalized growth mostly below about 0.91 (no sharp cut-off); inconclusive means no clear call, values can overlap the other calls; inactive means mostly above about 0.92. The list shows a part of the results.

Test: chemical genetic growth profiling, strain panel (AID 1159580);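 further: tested at 20 µM; growth read once vehicle control cultures reached saturation at 30 °C; 1 = growth at the plate median or of vehicle wells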
Details: growth OD

Measured: normalized growth

CCC(C)C(OC(C)=O)C(=O)OC1C(O)C2C3(C)C=CC(=O)C(C)(C)C3CC(OC(=O)C(O)C(C)C)C2(C)C23OC2CC(c2ccoc2)C13C (stereo unspecified)
inactive: S. cerevisiae deletion strains, locus YAL013W, strain DEP1, stronger effect = lower value 1.01 | S. cerevisiae deletion strains, locus YBR021W, strain FUR4, stronger effect = lower value 0.996 | S. cerevisiae deletion strains, locus YBR229C, strain ROT2, stronger effect = lower value 0.989 | S. cerevisiae deletion strains, locus YCL029C, strain bik1, stronger effect = lower value 0.978 | S. cerevisiae deletion strains, locus YDL035C, strain GPR1, stronger effect = lower value 0.976 | S. cerevisiae deletion strains, locus YDL074C, strain BRE1, stronger effect = lower value 1.02 | S. cerevisiae deletion strains, locus YDL101C, strain DUN1, stronger effect = lower value 1 | S. cerevisiae deletion strains, locus YDL134C, strain PPH21, stronger effect = lower value 1 | S. cerevisiae deletion strains, locus YDL185W, strain tfp1, stronger effect = lower value 0.988 | S. cerevisiae deletion strains, locus YDL192W, strain arf1, stronger effect = lower value 0.989 | S. cerevisiae deletion strains, locus YDR101C, strain arx1, stronger effect = lower value 0.991 | S. cerevisiae deletion strains, locus YDR150W, strain NUM1, stronger effect = lower value 1.01 | S. cerevisiae deletion strains, locus YDR162C, strain NBP2, stronger effect = lower value 1.02 | S. cerevisiae deletion strains, locus YDR318W, strain mcm21, stronger effect = lower value 0.966 | S. cerevisiae deletion strains, locus YDR388W, stronger effect = lower value 0.988 | S. cerevisiae deletion strains, locus YDR502C, strain sam2, stronger effect = lower value 1.02 | S. cerevisiae deletion strains, locus YEL061C, strain CIN8, stronger effect = lower value 1 | S. cerevisiae deletion strains, locus YER110C, stronger effect = lower value 0.992 | S. cerevisiae deletion strains, locus YER155C, strain BEM2, stronger effect = lower value 1 | S. cerevisiae deletion strains, locus YER167W, strain BCK2, stronger effect = lower value 0.982 | S. cerevisiae deletion strains, locus YGL078C, strain dbp3, stronger effect = lower value 1 | S. cerevisiae deletion strains, locus YGL086W, strain mad1, stronger effect = lower value 0.978 | S. cerevisiae deletion strains, locus YGL248W, strain PDE1, stronger effect = lower value 0.999 | S. cerevisiae deletion strains, locus YGR078C, strain PAC10, stronger effect = lower value 1.04 | S. cerevisiae deletion strains, locus YGR135W, strain pre9, stronger effect = lower value 1.02 | S. cerevisiae deletion strains, locus YGR229C, strain SMI1, stronger effect = lower value 1.02 | S. cerevisiae deletion strains, locus YGR252W, strain gcn5, stronger effect = lower value 0.946 | S. cerevisiae deletion strains, locus YHR030C, strain SLT2, stronger effect = lower value 0.994 | S. cerevisiae deletion strains, locus YHR079C, strain IRE1 (second series), stronger effect = lower value 1 | S. cerevisiae deletion strains, locus YHR094C, strain hxt1, stronger effect = lower value 0.988 | S. cerevisiae deletion strains, locus YHR129C, strain ARP1, stronger effect = lower value 1 | S. cerevisiae deletion strains, locus YHR200W, strain rpn10, stronger effect = lower value 0.987 | S. cerevisiae deletion strains, locus YIL066C, strain RNR3, stronger effect = lower value 0.994 | S. cerevisiae deletion strains, locus YIL073C, strain SPO22, stronger effect = lower value 0.902 | S. cerevisiae deletion strains, locus YIL125W, strain kgd1, stronger effect = lower value 0.986 | S. cerevisiae deletion strains, locus YIR030C, strain dcg1, stronger effect = lower value 0.988 | S. cerevisiae deletion strains, locus YJL095W, strain BCK1, stronger effect = lower value 1.05 | S. cerevisiae deletion strains, locus YJL134W, strain LCB3, stronger effect = lower value 0.997 | S. cerevisiae deletion strains, locus YJL168C, strain set2, stronger effect = lower value 0.992 | S. cerevisiae deletion strains, locus YJL187C, strain SWE1 (second series), stronger effect = lower value 1.01 | S. cerevisiae deletion strains, locus YJR043C, strain POL32, stronger effect = lower value 0.969 | S. cerevisiae deletion strains, locus YJR075W, strain HOC1, stronger effect = lower value 1.01 | S. cerevisiae deletion strains, locus YKL009W, strain mrt4, stronger effect = lower value 1.08 | S. cerevisiae deletion strains, locus YKL068W, stronger effect = lower value 1 | S. cerevisiae deletion strains, locus YKL085W, strain MDH1 (second series), stronger effect = lower value 1.04 | S. cerevisiae deletion strains, locus YKL085W, strain MDH1, stronger effect = lower value 1.04 | S. cerevisiae deletion strains, locus YKL190W, strain CNB1, stronger effect = lower value 0.998 | S. cerevisiae deletion strains, locus YKR001C, strain vps1, stronger effect = lower value 0.991 | S. cerevisiae deletion strains, locus YLR039C, strain RIC1, stronger effect = lower value 0.962 | S. cerevisiae deletion strains, locus YLR058C, strain SHM2, stronger effect = lower value 0.995 | S. cerevisiae deletion strains, locus YLR102C, strain apc9, stronger effect = lower value 0.982 | S. cerevisiae deletion strains, locus YLR262C, strain YPT6, stronger effect = lower value 0.973 | S. cerevisiae deletion strains, locus YLR268W, strain sec22, stronger effect = lower value 1.02 | S. cerevisiae deletion strains, locus YLR330W, strain CHS5, stronger effect = lower value 0.996 | S. cerevisiae deletion strains, locus YLR342W, strain FKS1 (second series), stronger effect = lower value 0.987 | S. cerevisiae deletion strains, locus YLR371W, strain rom2, stronger effect = lower value 0.985 | S. cerevisiae deletion strains, locus YLR418C, strain cdc73, stronger effect = lower value 1 | S. cerevisiae deletion strains, locus YML016C, strain PPZ1, stronger effect = lower value 1 | S. cerevisiae deletion strains, locus YML032C, strain rad52, stronger effect = lower value 0.97 | S. cerevisiae deletion strains, locus YML124C, strain tub3, stronger effect = lower value 0.993 | S. cerevisiae deletion strains, locus YMR078C, strain ctf18, stronger effect = lower value 0.977 | S. cerevisiae deletion strains, locus YMR223W, strain ubp8, stronger effect = lower value 0.983 | S. cerevisiae deletion strains, locus YMR263W, strain SAP30, stronger effect = lower value 1.04 | S. cerevisiae deletion strains, locus YMR307W, strain GAS1, stronger effect = lower value 0.912 | S. cerevisiae deletion strains, locus YNL067W, strain RPL9B, stronger effect = lower value 1.03 | S. cerevisiae deletion strains, locus YNL128W, strain TEP1, stronger effect = lower value 1.01 | S. cerevisiae deletion strains, locus YNL153C, strain GIM3, stronger effect = lower value 1.05 | S. cerevisiae deletion strains, locus YNL233W, strain BNI4, stronger effect = lower value 1.03 | S. cerevisiae deletion strains, locus YNL250W, strain rad50, stronger effect = lower value 0.992 | S. cerevisiae deletion strains, locus YNL271C, strain bni1, stronger effect = lower value 0.993 | S. cerevisiae deletion strains, locus YNL298W, strain CLA4, stronger effect = lower value 0.99 | S. cerevisiae deletion strains, locus YNL307C, strain MCK1, stronger effect = lower value 0.979 | S. cerevisiae deletion strains, locus YNL322C, strain KRE1, stronger effect = lower value 0.999 | S. cerevisiae deletion strains, locus YNR052C, strain pop2, stronger effect = lower value 0.988 | S. cerevisiae deletion strains, locus YOL006C, strain TOP1, stronger effect = lower value 0.949 | S. cerevisiae deletion strains, locus YOL012C, strain htz1 2.38 | S. cerevisiae deletion strains, locus YOL147C, strain pex11, stronger effect = lower value 0.999 | S. cerevisiae deletion strains, locus YOR061W, strain CKA2, stronger effect = lower value 1 | S. cerevisiae deletion strains, locus YOR069W, strain VPS5, stronger effect = lower value 0.978 | S. cerevisiae deletion strains, locus YOR136W, strain idh2, stronger effect = lower value 0.979 | S. cerevisiae deletion strains, locus YOR144C, strain elg1, stronger effect = lower value 1 | S. cerevisiae deletion strains, locus YOR184W, strain ser1, stronger effect = lower value 0.946 | S. cerevisiae deletion strains, locus YOR316C, strain cot1, stronger effect = lower value 0.996 | S. cerevisiae deletion strains, locus YPL055C, strain LGE1, stronger effect = lower value 1.05 | S. cerevisiae deletion strains, locus YPL241C, strain CIN2, stronger effect = lower value 1 | S. cerevisiae deletion strains, locus YPR119W, strain clb2, stronger effect = lower value 0.993 | S. cerevisiae deletion strains, locus YPR141C, strain kar3, stronger effect = lower value 0.99 | S. cerevisiae deletion strains, locus YPR163C, strain tif3, stronger effect = lower value 0.986 | S. cerevisiae deletion strains, locus YPR167C, strain met16, stronger effect = lower value 0.99 | S. cerevisiae deletion strains, strain wtn01, stronger effect = lower value 1 | S. cerevisiae strains, strain wild type, stronger effect = lower value 0.985
